We go through eight molecules from PubChem BioAssay (EPA / NIEHS).

Activity calls are given as the source filed them. The calls were made as follows: active = hit-call score of the fitted dose curve at least 0.9, where 1 is the maximum; inactive = score below 0.9.

The nature of test [1]: ATG_GLI_CIS: Attagene CIS-FACTORIAL HepG2 Assay for human Zinc Finger Protein GLI1 (AID 2282945). As to conditions: HepG2, Attagene cis-factorial reporter mRNA, GLI element; actives raise or lower the signal. An outline of the steps: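 HepG2 cells transiently transfected with cis-promoter multiplexed reporter units report endogenous transcription factor activity. After 24 h chemical exposure, reporter mRNA was quantified by RT-PCR, 6-FAM labelling, HpaI digestion and capillary electrophoresis, with bidirectional fitting against DMSO.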

The nature of test [2]: ATG_GRE_CIS: Attagene CIS-FACTORIAL HepG2 Assay for human Glucocorticoid Response Elements (GRE) (AID 2282947). As to conditions: HepG2 GRE cis-reporter, Attagene multiplex mRNA; actives raise or lower the signal. Summed up: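 HepG2 cells transiently transfected with multiple cis-promoter reporter units measure endogenous TF activity; 24 h compound exposure. Reporter mRNA quantified by RT-PCR, FAM labelling, HpaI digestion and capillary electrophoresis; bidirectional fit vs DMSO baseline.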

Test [3] is described as follows: ATG_ISRE_CIS: Attagene CIS-FACTORIAL HepG2 Assay for human Interferon Regulatory Factor 1 (IRF1) binding to an Interferon-Stimulated Response Element (ISRE) (AID 2282948). As to conditions: HepG2 ISRE cis-reporter (Attagene), mRNA transcription readout; actives raise or lower the signal. An outline of the steps:
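Transiently transfected HepG2 cells carrying cis-element reporter units, dosed 24 hours. Reporter mRNA quantified by RT-PCR, fluorescent primer extension, HpaI digestion and capillary electrophoresis. Bidirectional fitting relative to DMSO.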

Test [4] in a line: ATG_M_32_CIS: Attagene CIS-FACTORIAL HepG2 Assay for M32 Transcription Factor (Internal Marker) (AID 2282949).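 Also: background control marker of the multiplexed CIS panel rather than a real target.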 As to conditions: HepG2 Attagene cis-factorial M32 reporter, mRNA; actives raise or lower the signal. Summed up:
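Following 24 h chemical exposure of HepG2 cells transiently expressing cis-promoter reporter constructs, reporter transcript levels were determined by RT-PCR with fluorescent labelling and capillary electrophoresis, then fitted bidirectionally against DMSO.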

Test [5] in a line: ATG_M_06_CIS: Attagene CIS-FACTORIAL HepG2 Assay for M06 Transcription Factor (Internal Marker) (AID 2282950). As to conditions: HepG2 Attagene CIS-FACTORIAL M06 internal marker reporter; actives raise or lower the signal. An outline of the steps: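 Terse: HepG2, transient MRTU transfection (FuGene 6), 24 h dosing; total RNA, oligo(dT) RT, PCR, FAM label, HpaI cut, capillary electrophoresis; bidirectional fit vs DMSO baseline; background-control endpoint.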

Test [6] has as its target Hepatocyte nuclear factor 6 (Homo sapiens) (UniProt Q9UBC0). As to the kind of experiment: ATG_HNF6_CIS: Attagene CIS-FACTORIAL HepG2 Assay for human Hepatocyte Nuclear Factor 6 (HNF6) (AID 2282952). As to conditions: HepG2 Attagene cis-factorial HNF6 reporter transcription; actives raise or lower the signal. An outline of the steps:
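Reporter mRNA induction or loss in HepG2 after 24 h exposure; transient cis-MRTU transfection; fragments quantified by capillary electrophoresis; bidirectional analysis, DMSO as negative control.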

Test [7] deals with Heat shock factor protein 1 (Homo sapiens) (UniProt Q00613). As to the kind of experiment: ATG_HSE_CIS: Attagene CIS-FACTORIAL HepG2 Assay for human Heat Shock Transcription Factor 1 (HSE) (AID 2282953). As to conditions: HepG2 HSE cis-reporter, Attagene RNA transcription; actives raise or lower the signal. An outline of the steps: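 Read-out: fluorescence of reporter-specific RT-PCR fragments separated by capillary electrophoresis. HepG2 carrying transfected cis-element reporter units; 24 h dosing; activity fitted in both directions relative to DMSO baseline.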
Chain of Heat shock factor protein 1 (Homo sapiens) (Q00613 whole entry, looked up, the tested form may be a part): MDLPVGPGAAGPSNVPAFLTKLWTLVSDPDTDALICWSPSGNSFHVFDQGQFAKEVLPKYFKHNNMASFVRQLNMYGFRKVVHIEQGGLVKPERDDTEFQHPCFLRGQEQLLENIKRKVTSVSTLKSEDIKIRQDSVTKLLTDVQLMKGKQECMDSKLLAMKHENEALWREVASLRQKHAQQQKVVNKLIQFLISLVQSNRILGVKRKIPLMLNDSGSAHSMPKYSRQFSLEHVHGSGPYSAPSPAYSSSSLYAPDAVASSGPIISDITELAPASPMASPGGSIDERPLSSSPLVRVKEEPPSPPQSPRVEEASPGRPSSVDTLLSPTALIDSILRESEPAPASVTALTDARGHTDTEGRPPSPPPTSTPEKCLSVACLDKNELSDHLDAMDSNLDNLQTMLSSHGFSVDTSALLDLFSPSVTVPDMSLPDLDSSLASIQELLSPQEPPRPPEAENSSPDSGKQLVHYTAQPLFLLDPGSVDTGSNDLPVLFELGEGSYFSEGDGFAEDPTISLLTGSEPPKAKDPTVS

The nature of test [8]: ATG_MRE_CIS: Attagene CIS-FACTORIAL HepG2 Assay for human Metal Responsive Element (MRE) (AID 2282954). As to conditions: HepG2 MRE cis-reporter transcription, Attagene multiplex; actives raise or lower the signal. An outline of the steps:
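HepG2 cells transiently transfected with multiple cis-element reporter units measure endogenous MTF1-driven transcription. After 24 h compound exposure, reporter mRNA is quantified by RT-PCR with 6-FAM labelling, HpaI digestion and capillary electrophoresis; bidirectional fits versus DMSO.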

In test [9] the target is Paired box protein Pax-6 (Homo sapiens) (UniProt P26367). As to the kind of experiment: ATG_Pax6_CIS: Attagene CIS-FACTORIAL HepG2 Assay for human Paired Box 6 (PAX6) (AID 2282956). As to conditions: HepG2 CIS-FACTORIAL PAX6 reporter transcription, RNA readout; actives raise or lower the signal. An outline of the steps:
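HepG2 cells transiently transfected with cis-promoter-driven multiplexed reporter units sensing endogenous transcription factor activity; 24 h chemical exposure. Reporter mRNA quantified by RT-PCR, 6-FAM labelling, HpaI digestion and capillary electrophoresis; bidirectional fit versus DMSO baseline.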

Test [10] is described as follows: ATG_PXRE_CIS: Attagene CIS-FACTORIAL HepG2 Assay for human Pregnane X Receptor Element (PXRE) (AID 2282957). As to conditions: HepG2 Attagene CIS-FACTORIAL PXRE reporter, mRNA; actives raise or lower the signal. Summed up:
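Transiently transfected HepG2 cells were dosed and incubated for 24 h. RNA was then isolated, DNase-treated, reverse-transcribed and reporter sequences amplified. Labeled, HpaI-digested fragments were quantified by capillary electrophoresis against DMSO.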

Test [11] is described as follows: ATG_PPRE_CIS: Attagene CIS-FACTORIAL HepG2 Assay for human Peroxisome Proliferator-activated Response Element (PPRE) (AID 2282958). As to conditions: HepG2 PPRE cis-element reporter, Attagene transcription factor profiling; actives raise or lower the signal. Summed up:
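HepG2 cells transiently transfected with multiplexed cis-element reporter units measure endogenous transcription factor activity. After 24 h compound exposure, reporter mRNA is quantified by RT-PCR, 6-FAM labeling, HpaI digestion and capillary electrophoresis; bidirectional fits are made against DMSO baseline.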

Test [12] in a line: ATG_RORE_CIS: Attagene CIS-FACTORIAL HepG2 Assay for human RAR-related Orphan Receptor Element (RORE) (AID 2282959). As to conditions: HepG2 Attagene cis-factorial RORE reporter, mRNA; actives raise or lower the signal. An outline of the steps:
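HepG2 cells transiently transfected with multiple cis-element reporter transcription units, exposed to chemical for 24 h. Reporter mRNA quantified by RT-PCR, 6-FAM primer-extension labeling, HpaI digestion and capillary electrophoresis; bidirectional fit versus DMSO baseline.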

Test [13] can be described thus: ATG_Sox_CIS: Attagene CIS-FACTORIAL HepG2 Assay for human SRY-box transcription factor (SOX) (AID 2282960). As to conditions: HepG2 Attagene cis-factorial SOX reporter, mRNA; actives raise or lower the signal. An outline of the steps:
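HepG2 cells transiently transfected with cis-element-driven multiple reporter transcription units, dosed 24 h; reporter mRNA measured by RT-PCR, FAM labelling, HpaI digestion and capillary electrophoresis. Bidirectional fit versus DMSO baseline.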

In test [14] the target is Transcription factor Sp1 (Homo sapiens) (UniProt P08047). The test can be described thus: ATG_Sp1_CIS: Attagene CIS-FACTORIAL HepG2 Assay for human Specificity Protein 1 (Sp1) (AID 2282961). As to conditions: HepG2 Sp1 cis-reporter transcription, actives raise or lower the signal. An outline of the steps: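 HepG2 cells transiently transfected with multiple reporter transcription units driven by cis-regulatory elements; Sp1-responsive reporter mRNA measured 24 h after dosing by RT-PCR and capillary electrophoresis fluorescence, fitted bidirectionally against DMSO baseline.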
Chain of Transcription factor Sp1 (Homo sapiens) (P08047 whole entry, looked up): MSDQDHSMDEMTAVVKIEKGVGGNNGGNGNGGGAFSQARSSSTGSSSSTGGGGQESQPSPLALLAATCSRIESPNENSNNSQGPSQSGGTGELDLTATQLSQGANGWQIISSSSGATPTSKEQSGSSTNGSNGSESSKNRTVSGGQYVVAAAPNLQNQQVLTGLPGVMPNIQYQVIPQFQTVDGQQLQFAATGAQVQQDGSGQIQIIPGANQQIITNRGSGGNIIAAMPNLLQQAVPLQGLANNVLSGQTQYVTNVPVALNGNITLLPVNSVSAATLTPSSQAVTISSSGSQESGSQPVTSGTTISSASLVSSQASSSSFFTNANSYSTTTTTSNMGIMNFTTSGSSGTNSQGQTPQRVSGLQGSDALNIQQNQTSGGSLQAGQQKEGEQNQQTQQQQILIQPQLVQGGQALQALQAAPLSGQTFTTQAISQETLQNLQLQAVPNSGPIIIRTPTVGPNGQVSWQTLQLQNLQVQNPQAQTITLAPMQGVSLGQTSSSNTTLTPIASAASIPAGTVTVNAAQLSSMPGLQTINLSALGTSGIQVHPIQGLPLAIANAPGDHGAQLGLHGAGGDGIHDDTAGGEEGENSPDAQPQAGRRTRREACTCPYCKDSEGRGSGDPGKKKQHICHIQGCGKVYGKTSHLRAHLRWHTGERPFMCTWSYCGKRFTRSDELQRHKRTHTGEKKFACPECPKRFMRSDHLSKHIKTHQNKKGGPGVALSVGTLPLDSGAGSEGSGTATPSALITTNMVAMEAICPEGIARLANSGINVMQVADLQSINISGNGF

Test [15] can be described thus: ATG_SREBP_CIS: Attagene CIS-FACTORIAL HepG2 Assay for human Sterol Regulatory Element Binding (SREBP) (AID 2282962). As to conditions: HepG2 Attagene cis-factorial SREBP reporter, mRNA; actives raise or lower the signal. An outline of the steps:
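HepG2 cells transiently transfected with multiplexed cis-promoter reporter units sensing endogenous transcription factors; reporter mRNA measured 24 h after dosing by RT-PCR, 6-FAM labeling, HpaI digestion and capillary electrophoresis. Bidirectional fit versus DMSO.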

Test [16] can be described thus: ATG_TA_CIS: Attagene CIS-FACTORIAL HepG2 Assay for human TA Basal Promoter (AID 2282964). As to conditions: HepG2 Attagene CIS-factorial TA basal promoter reporter; actives raise or lower the signal. An outline of the steps:
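Transfected HepG2, 24 h compound exposure; RNA → RT-PCR → FAM primer extension → HpaI cut → CE fluorescence. Gain/loss-of-signal fitted against DMSO negative control. Background-control readout.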

Test [17] addresses Signal transducer and activator of transcription 3 (Homo sapiens) (UniProt P40763). As to the kind of experiment: ATG_STAT3_CIS: Attagene CIS-FACTORIAL HepG2 Assay for human Signal Transducer and Activator of Transcription 3 (STAT3) (AID 2282963). As to conditions: HepG2, Attagene cis-factorial STAT3 reporter transcription; actives raise or lower the signal. Summed up: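 HepG2 cells transiently transfected with cis-element-driven multiple reporter transcription units; after 24 h chemical exposure, reporter mRNA measured by RT-PCR, 6-FAM primer-extension labelling, HpaI digestion and capillary electrophoresis. Bidirectional fitting versus DMSO baseline.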

Test [18] concerns the target Hypoxia-inducible factor 1-alpha (Homo sapiens) (UniProt Q16665). The test can be described thus: ATG_HIF1a_CIS: Attagene CIS-FACTORIAL HepG2 Assay for human Hypoxia Inducible Factor 1 (HIF1A) (AID 2282951). As to conditions: HepG2 Attagene cis-factorial HIF1a reporter transcription; actives raise or lower the signal. An outline of the steps:
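HepG2 cells transiently transfected with multiplexed cis-promoter reporter units; reporter mRNA read 24 h after dosing by RT-PCR, 6-FAM primer-extension labelling, HpaI digestion and capillary electrophoresis. Bidirectional fit versus DMSO baseline.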

The nature of test [19]: ATG_PBREM_CIS: Attagene CIS-FACTORIAL HepG2 Assay for human Phenobarbital-responsive Enhancer Module (PBREM) (AID 2282955). As to conditions: HepG2 PBREM cis-reporter, Attagene multiplexed transcription; actives raise or lower the signal. Summed up:
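HepG2 cells transiently transfected with multiple cis-regulated reporter transcription units; endogenous factor activity at the PBREM element measured as reporter mRNA 24 h after dosing, via RT-PCR and capillary electrophoresis of fluorescent fragments; bidirectional fitting versus DMSO.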

Chain of Hepatocyte nuclear factor 6 (Homo sapiens) (Q9UBC0 whole entry, looked up, the tested form may be a part): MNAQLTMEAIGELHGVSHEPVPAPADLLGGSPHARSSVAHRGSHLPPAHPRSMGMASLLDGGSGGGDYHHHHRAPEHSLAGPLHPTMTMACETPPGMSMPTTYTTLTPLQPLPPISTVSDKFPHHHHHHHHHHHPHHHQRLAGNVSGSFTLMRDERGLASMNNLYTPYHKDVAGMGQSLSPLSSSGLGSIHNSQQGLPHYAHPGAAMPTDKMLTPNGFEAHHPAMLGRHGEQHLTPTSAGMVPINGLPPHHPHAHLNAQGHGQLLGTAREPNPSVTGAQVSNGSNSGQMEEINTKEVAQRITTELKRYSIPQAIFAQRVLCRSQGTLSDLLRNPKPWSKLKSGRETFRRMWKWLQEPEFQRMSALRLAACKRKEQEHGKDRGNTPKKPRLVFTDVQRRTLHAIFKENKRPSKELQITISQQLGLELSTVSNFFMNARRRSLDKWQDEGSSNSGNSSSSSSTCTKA
Chain of Paired box protein Pax-6 (Homo sapiens) (P26367 whole entry, looked up): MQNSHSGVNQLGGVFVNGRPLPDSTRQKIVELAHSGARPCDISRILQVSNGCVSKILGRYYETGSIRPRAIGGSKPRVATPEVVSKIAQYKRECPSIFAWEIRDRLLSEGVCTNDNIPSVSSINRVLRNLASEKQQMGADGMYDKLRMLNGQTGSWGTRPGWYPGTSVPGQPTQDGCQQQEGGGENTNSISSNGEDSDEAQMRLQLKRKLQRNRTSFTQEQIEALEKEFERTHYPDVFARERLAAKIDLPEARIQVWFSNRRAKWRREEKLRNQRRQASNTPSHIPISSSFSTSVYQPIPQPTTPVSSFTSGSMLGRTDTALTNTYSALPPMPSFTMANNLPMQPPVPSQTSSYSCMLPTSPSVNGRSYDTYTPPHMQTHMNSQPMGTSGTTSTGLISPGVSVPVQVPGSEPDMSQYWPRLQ
Chain of Signal transducer and activator of transcription 3 (Homo sapiens) (P40763 whole entry, looked up): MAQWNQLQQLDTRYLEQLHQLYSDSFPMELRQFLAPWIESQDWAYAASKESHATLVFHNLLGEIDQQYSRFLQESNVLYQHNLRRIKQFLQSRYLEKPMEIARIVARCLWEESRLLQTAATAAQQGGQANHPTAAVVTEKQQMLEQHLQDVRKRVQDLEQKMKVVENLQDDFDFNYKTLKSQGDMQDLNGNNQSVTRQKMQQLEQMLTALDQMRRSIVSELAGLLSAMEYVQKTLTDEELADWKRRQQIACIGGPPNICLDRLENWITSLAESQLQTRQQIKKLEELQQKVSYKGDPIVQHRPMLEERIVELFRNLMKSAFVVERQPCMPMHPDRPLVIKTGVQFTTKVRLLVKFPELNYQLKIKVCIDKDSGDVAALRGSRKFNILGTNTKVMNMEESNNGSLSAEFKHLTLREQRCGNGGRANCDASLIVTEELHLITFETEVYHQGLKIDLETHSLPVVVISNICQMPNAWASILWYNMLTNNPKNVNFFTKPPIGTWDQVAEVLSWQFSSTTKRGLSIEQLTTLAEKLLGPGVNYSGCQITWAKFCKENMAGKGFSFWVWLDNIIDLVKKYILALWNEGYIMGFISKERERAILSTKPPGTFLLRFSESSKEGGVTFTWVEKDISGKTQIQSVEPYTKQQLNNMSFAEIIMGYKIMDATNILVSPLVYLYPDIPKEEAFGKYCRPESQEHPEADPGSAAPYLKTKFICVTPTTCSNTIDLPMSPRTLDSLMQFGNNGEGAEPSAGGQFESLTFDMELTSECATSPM
Chain of Hypoxia-inducible factor 1-alpha (Homo sapiens) (Q16665 whole entry, looked up): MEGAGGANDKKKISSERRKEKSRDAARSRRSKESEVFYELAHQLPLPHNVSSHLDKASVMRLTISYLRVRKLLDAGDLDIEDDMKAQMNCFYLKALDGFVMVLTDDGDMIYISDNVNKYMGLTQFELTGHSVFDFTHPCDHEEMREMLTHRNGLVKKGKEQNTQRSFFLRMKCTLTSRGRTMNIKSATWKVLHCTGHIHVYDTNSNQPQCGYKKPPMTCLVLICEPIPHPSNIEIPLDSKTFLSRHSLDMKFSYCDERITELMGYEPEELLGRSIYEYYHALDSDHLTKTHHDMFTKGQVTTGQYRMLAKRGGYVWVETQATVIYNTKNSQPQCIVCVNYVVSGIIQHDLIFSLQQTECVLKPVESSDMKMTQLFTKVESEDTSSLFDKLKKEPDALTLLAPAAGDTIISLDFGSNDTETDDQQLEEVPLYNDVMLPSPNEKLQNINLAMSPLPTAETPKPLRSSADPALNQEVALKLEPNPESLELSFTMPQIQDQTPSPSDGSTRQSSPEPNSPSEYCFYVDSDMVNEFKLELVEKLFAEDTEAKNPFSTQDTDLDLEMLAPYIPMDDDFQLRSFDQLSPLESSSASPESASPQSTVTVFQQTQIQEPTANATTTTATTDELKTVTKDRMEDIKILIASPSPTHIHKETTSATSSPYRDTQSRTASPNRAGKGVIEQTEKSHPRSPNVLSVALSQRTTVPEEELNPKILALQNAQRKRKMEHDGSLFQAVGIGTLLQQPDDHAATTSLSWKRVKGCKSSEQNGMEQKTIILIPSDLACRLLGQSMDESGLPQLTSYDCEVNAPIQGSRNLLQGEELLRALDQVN

With `O=C(O)c1ccc(C(=O)O)c(C(=O)O)c1`, the molecule was called inactive in test [1], in test [2], in [3], in [4], in test [5] and in test [6]. Moreover, the call in test [7], in [8], in test [9], in test [10], in test [11] and in test [12] was inactive. The outcome in [13], in test [14], in test [15] and in test [16] was inactive.

For the molecule `NC(=O)c1cnccn1`, the call in test [1], in [2], in test [3], in test [4], in test [5] and in test [6] was inactive. The outcome in test [7], in test [8], in test [9], in test [10], in test [11] and in test [12] was inactive. The molecule was called inactive in test [13], in test [14], in test [15], in [17] and in [16].

Consider `CCOC(=O)CCCCCCCCC(=O)OCC`, for which the result in test [1], in [3], in test [4], in test [5], in test [18] and in [6] was inactive. The outcome in test [7], in test [8], in test [19], in test [9], in test [10] and in test [12] was inactive. For the same molecule, the outcome in test [13], in [14], in [15], in test [17] and in test [16] was inactive.

Consider `CCCCCCCCCC(=O)OCC`, for which the outcome in test [1], in test [3], in [4], in test [5], in [18] and in test [6] was inactive. Also, the call in [7], in test [8], in [19], in [9], in test [10] and in [11] was inactive. The call in test [12], in [13], in [14], in test [15] and in [16] was inactive.

For orientation: AC50 means the concentration at which the activity in the assay is half-maximal. `COc1ccccc1NC(=O)CC(C)=O`: the call in [1], in [3], in test [4], in [5], in [18] and in test [6] was inactive. In addition, the call in [7], in test [8], in test [19], in test [9], in [11] and in test [12] was inactive. Also, the result in test [13], in test [14], in [15], in [17] and in [16] was inactive. In test [10], the AC50 was 34.2 µM (active).

In the case of `CC(C)COC(=O)c1ccccc1`, the result in test [1], in test [2], in [3], in test [4], in [5] and in test [6] was inactive. Besides, the outcome in test [8], in test [19], in test [9], in test [10], in test [11] and in [12] was inactive. Also, the outcome in test [13], in [14], in test [17] and in test [16] was inactive.

Regarding `N#CCCNCCC#N`, the result in test [1], in [3], in test [4], in [5], in test [18] and in [6] was inactive. Further, the molecule was classed as inactive in test [7], in test [8], in [19], in test [9], in test [10] and in test [11]. The molecule was called inactive in test [12], in test [13], in [14], in [15], in test [17] and in test [16].

Take `NC(N)=NC(N)=NCCc1ccccc1`: the molecule was classed as inactive in [1], in [2], in [3], in test [4], in test [5] and in test [6]. Further, the call in test [7], in test [8], in test [9], in test [10], in test [11] and in [12] was inactive. Besides, the molecule was called inactive in test [13], in [15], in [17] and in [16].
